# PubChem BioAssay AID504882 (Broad Institute, 2011)
# Among all 1,200 compounds or so, about 290 (24%) were called active. Roughly 9% stayed inconclusive and do not appear here. The rule behind the calls is not given here. These entries were drawn from the full list. Measured potencies and affinities stand elsewhere.
# Assay: LCL viability reduction – cell-based, plate reader, cherry-picks, set 2, cytotoxicity control, dose response (AID 504882);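 note: 0% = neutral control wells and -100% = positive control wells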
# Conditions: EBV lymphoblastoid cells (LCL) viability; series mostly up to 19.5 µM; activity change, negative = cytotoxicity: at the top concentration
row,Structure (SMILES),"activity change, negative = cytotoxicity"
1,CN1CCN(C(=O)C2=C[C@@H](C(C)(C)C)C[C@@H](OCc3ccc(CO)cc3)O2)CC1,11.6% (inactive)
2,COc1ccc(C(CNC(=O)Nc2ccccc2)N2CCN(C)CC2)cc1 (stereo not given),14.2% (inactive)
3,CC1CN(c2cc(=O)n(-c3ccccc3)c(=O)[nH]2)CC(C)O1 (stereo not given),18.3% (inactive)
4,N#CCCn1cc(C(=O)Nc2ccccn2)c(-c2ccccc2)n1,14.4% (inactive)
5,O=C(Nc1ccccn1)NC1CCCCC1,7.78% (inactive)
6,Cc1ccc(NC(=O)C(=O)Nc2ccccn2)cc1,-5.99% (inactive)
7,COc1ccc(OCC(=O)Nc2nccs2)cc1,-3.7% (inactive)
8,O=[N+]([O-])c1ccc(N2CCN(Cc3cccc([N+](=O)[O-])c3)CC2)cc1,-8.09% (inactive)
9,Cc1ccc(C2=C/C(=C\c3cccnc3)C(=O)O2)cc1,26.3% (inactive)
10,CCOc1ccc(N(C(C)C(=O)N2CCCCCC2)S(C)(=O)=O)cc1 (stereo not given),16.9% (inactive)
11,CCN(CC)c1ccc(NC(=O)c2cccc(F)c2)c(C)c1,-4.81% (inactive)
12,CN(C)c1cccc(C(=O)N/N=C/c2ccccc2F)c1,-0.033% (inactive)
13,Cn1ncc(Cl)c1C(=O)NC1CCCC1,8.05% (inactive)
14,COCCn1c(SCC(=O)N2CCc3ccccc32)nc2c(c1=O)SC(C)C2 (stereo not given),4.03% (inactive)
15,Cc1cc(C)n(C2CCCCC2OC(=O)c2ccccc2F)n1 (stereo not given),6.26% (inactive)
16,O=C(c1ccc(Cl)cc1)N1CCN(CCOc2ccccc2)CC1,-5.59% (inactive)
17,CNC(=S)N1N=C(c2cccs2)CC1c1ccc(F)cc1 (stereo not given),6.47% (inactive)
18,O=C1OCCC1Sc1nnc(-c2ccc(Cl)cc2Cl)o1 (stereo not given),3.95% (inactive)
19,CCCC(=O)C1=C(O)C(C(=O)OC)C(C)(C)CC1=Nc1ccncc1 (stereo not given),0.978% (inactive)
20,Cc1cc(C(=O)COC(=O)c2ccc[nH]c2=O)c(C)n1-c1ccccc1,7.68% (inactive)
21,COc1ccc(S(=O)(=O)N2CCOCC2)cc1NC(=O)COC(=O)CCS(=O)(=O)c1ccc(C)cc1,18.5% (inactive)
22,O=C(O)CCc1nc(-c2ccc(Cl)cc2)no1,12.6% (inactive)

row,Structure (SMILES),"activity change, negative = cytotoxicity"
1,NC(=O)c1sc2nc3c(c(-c4cccs4)c2c1N)CCCCC3,-24.2% (inactive)
2,O=C1CC(c2cccs2)Cc2nc(NC(=O)C3CC3)ncc21 (stereo not given),7.29% (inactive)
3,O=C(Nc1ccc(Br)cc1)C1CC(O)CN1C(=O)OCc1ccccc1 (stereo not given),-0.795% (inactive)
4,CC(CN1CCCCC1)OC(=O)c1ccc2c(c1)OCO2 (stereo not given),8.24% (inactive)
5,COC(=O)C1=C(C(=O)c2ccccc2)C(c2ccccc2)n2nnnc2N1 (stereo not given),9.39% (inactive)
6,Cc1ccc(NC(=O)/C=N/OCC(=O)NCc2ccccc2Cl)cc1,4.91% (inactive)
7,Cc1cc(N)nc(=O)n1C1CC(O)C(CO)O1 (stereo not given),13.5% (inactive)
8,CCOC(=O)/C=C(\C)Sc1cc(=O)oc2ccccc12,9.34% (inactive)
9,CCCNC(=O)N1CCN(S(=O)(=O)c2ccc(C)c(C)c2)CC1,27.5% (inactive)
10,COc1ccc(S(=O)(=O)N2CCCCCC2)cc1C(=O)OCc1cccc(OC)c1OC,-3.66% (inactive)
11,Cc1ccc(-n2nc(C(=O)NCc3ccc(C)o3)c3c4ccccc4n(C)c3c2=O)cc1,3.13% (inactive)
12,COc1ccc(OC)c(CCNC(=O)CCn2nc(C)c3c(C)n(-c4ccccc4)nc3c2=O)c1,17% (inactive)
13,Cn1cc(CC(=O)NCCCN2CCCC2)c2ccccc21,8% (inactive)
14,CCOC(=O)N1CCC(NC(=O)C2CCCN(Cc3nc(-c4cccc(Cl)c4)oc3C)C2)CC1 (stereo not given),20.2% (inactive)
15,NC(=O)OCC(COC(N)=O)c1ccccc1,7.54% (inactive)
16,O=C(CN1C(=O)c2ccccc2S1(=O)=O)c1ccccc1,15.8% (inactive)
17,COc1ccc(-n2cnc3c(cnn3CCC#N)c2=N)cc1,16.5% (inactive)
18,O=C(NC1CCCCC1)N1CCN(c2ccc([N+](=O)[O-])cc2)CC1,-5.42% (inactive)
19,COc1ccc(CCNC(=O)c2nnn(-c3ccc4c(c3)OCCO4)c2N)cc1OC,10.3% (inactive)
20,Cc1ccccc1-n1nc(C)c2cc(C(=O)NC3CC3)sc21,12.5% (inactive)
21,CC1CCN(CCOc2ccc(C(=O)c3ccccc3)cc2)CC1,8.06% (inactive)
22,O=C(Cn1ccc(C(F)(F)F)n1)Nc1cccc(S(=O)(=O)N2CCCCC2)c1,6.79% (inactive)

row,Structure (SMILES),"activity change, negative = cytotoxicity"
1,O=C1C2CCCN2c2ccc(S(=O)(=O)N3CCOCC3)cc2N1Cc1ccccc1F (stereo not given),0.737% (inactive)
2,Cn1c(CC(=O)Nc2ccc(F)cc2)nnc1SCC(=O)Nc1nncs1,9.16% (inactive)
3,Cc1ccccc1N(C(=O)c1snc(C(N)=O)c1N)C(C(=O)NC1CCCCC1)c1ccc(O)cc1 (stereo not given),10.6% (inactive)
4,N#CCN(N=Nc1ccccc1)c1ccccc1,5.24% (inactive)
5,COC(=O)c1ccc(/C=C(/NC(=O)c2ccccc2)C(=O)N2CCOCC2)cc1,26.1% (inactive)
6,Cc1cc(/C=C2\Cc3ccccc3C2=O)c(C)n1-c1ccccc1,-4.17% (inactive)
7,Cc1ccc(CCNC(=O)CCc2nc3ccccc3[nH]2)cc1,16.2% (inactive)
8,CC(=O)Nc1ccc(OCC(O)CNC(C)C)cc1 (stereo not given),7.6% (inactive)
9,CC1=C(C)C(OCCCl)N(c2cc(O)c(Cl)cc2F)C1=O (stereo not given),13.6% (inactive)
10,O=C(O)c1cccc(NC(=O)c2cn(-c3ccccc3)nc2-c2ccc(F)cc2)c1,12.6% (inactive)
11,N/C(=N\OC(=O)c1cccc(Br)c1)c1ccccn1,7.28% (inactive)
12,C/C(=N/NC(=O)c1cc(C2CC2)[nH]n1)c1cccs1,6.57% (inactive)
13,Cc1cc(C(=O)CSc2nnc(-c3cccs3)o2)c(C)n1-c1ccccc1,0.738% (inactive)
14,CN(Cc1ccc(F)cc1)C(=O)CN1CCN(S(=O)(=O)c2ccc3c(c2)OCCCO3)CC1,3.94% (inactive)
15,COc1cc(N(C)C)c([N+](=O)[O-])cc1C(=O)N1CCN(Cc2ccccc2)CC1,10.1% (inactive)
16,COc1ccc(CCNC(=O)CSc2ccsc2[N+](=O)[O-])cc1OC,22.9% (inactive)
17,CCOc1ccc(NC(=O)Cn2cc(C(=O)CC)c3ccccc32)cc1,10.4% [at 6.8 µM] (inactive)
18,O=C(NC(Cc1c[nH]c2ccccc12)C(=O)Nc1ccc(F)c([N+](=O)[O-])c1)c1cccs1 (stereo not given),-21.1% (inactive)
19,COc1ccc(/C=N/Nc2cc(OC)ncn2)cc1,1.43% (inactive)
20,Cc1ccc(C)c(S(=O)(=O)N2CCN(CC(=O)N3CCc4ccccc4C3)CC2)c1,19.5% (inactive)
21,Cc1ccc(NC(=S)Nc2cccc(S(=O)(=O)Nc3c(C)n(C)n(-c4ccccc4)c3=O)c2)cc1,9.53% (inactive)
22,O=C1N[C@@H](Cc2c[nH]c3ccccc23)COC(=O)[C@H](Cc2ccc(F)cc2)C/C=C\C[C@H]1CC(=O)N(CCO)Cc1ccccc1,25% [at 6.8 µM] (inactive)

row,Structure (SMILES),"activity change, negative = cytotoxicity"
1,O=C(Nc1ccc(CN2CCOCC2)cc1)c1cc2ccccn2n1,15.2% (inactive)
2,O=C(Nc1ccc(N2CCOCC2)cc1)c1cnccn1,6.78% (inactive)
3,CSc1nc(N)nc(SCC(=O)C23CC4CC(CC(C4)C2)C3)c1C#N,-16.5% (inactive)
4,COc1ccc(C2CC(C(F)(F)F)n3ncc(C(=O)NCc4cccnc4)c3N2)cc1OC (stereo not given),15.4% (inactive)
5,O=C(CN1C(=O)c2ccccc2C1=O)NNC1=NS(=O)(=O)c2ccccc21,12.6% (inactive)
6,CCOc1cccc(CNc2nnnn2C)c1,9.74% (inactive)
7,COc1ccc(/C=C/c2nc3ccccc3c(=O)o2)cc1,4.96% (inactive)
8,CCCC(=O)NCCCc1nc2ccccc2n1C,23.7% (inactive)
9,Nc1nc2ccccc2n1C(=O)c1ccccc1,-8.2% (inactive)
10,CC(C)(C)n1nc(-c2ccc(Cl)cc2)c2c(N)ncnc21,-15.3% (inactive)
11,O=C(CCNc1cccc(F)c1)c1cc2ccccc2o1,23.3% (inactive)
12,CCc1cc(=O)oc2c(CNCc3c(F)cccc3Cl)c(O)ccc12,8.05% (inactive)
13,Cc1cc(N2CCCC2=O)cc(C)c1S(=O)(=O)Nc1c(C)nn(C)c1C,32.3% (inactive)
14,O=C(C=C1SCCS1)/C=C/c1ccco1,-1.34% (inactive)
15,CC(C)(C)c1ccc(C(=O)Nc2nnc(SCC(=O)NCC3CCCO3)s2)cc1 (stereo not given),-6.37% (inactive)
16,Cc1cc(NC(=O)CSc2ccnc(=O)[nH]2)no1,16.4% (inactive)
17,CC(C)Cc1ccc([C@H](C)C(=O)O)cc1,18.9% (inactive)
18,CS(=O)(=O)N(CC(=O)Nc1ccc(F)cc1F)C1CCCCC1,14.4% (inactive)
19,O=C1CCC(C(=O)N2CCCCCC2)CN1CCc1ccc(Cl)cc1 (stereo not given),20.2% (inactive)
20,O=C1/C(=C/c2cccnc2)SC(=S)N1Cc1ccco1,1.8% [at 6.8 µM] (inactive)
21,S=C1SCN(Cc2ccccc2)CN1Cc1ccco1,12.7% (inactive)
22,CC(C)NC(=O)N(C)C[C@H]1Oc2c(NC(=O)Nc3ccc4c(c3)OCO4)cccc2C(=O)N([C@H](C)CO)C[C@@H]1C,4.16% (inactive)

row,Structure (SMILES),"activity change, negative = cytotoxicity"
1,O=C1CCCN2N=C(SCC(=O)Nc3ccc(Br)cc3)SC2=N1,9.82% (inactive)
2,COc1ccc(S(=O)(=O)NCCc2csc(-c3cccnc3)n2)cc1,8.73% (inactive)
3,CC1Cc2ccccc2N1c1ncnc(N)c1[N+](=O)[O-] (stereo not given),-9.34% (inactive)
4,CC(=O)Nc1ccc(NC(=O)C(c2ccccc2)c2ccccc2)cc1,21.4% (inactive)
5,O=C(Cc1ccc(Cl)cc1)NCC(=O)N1CCCCC1,25.1% (inactive)
6,CCOC(=O)c1cn2nc(N3CCCC3)ccc2n1,27.5% (inactive)
7,COc1cc(/C=N/NC(=O)c2cc(C34CC5CC(CC(C5)C3)C4)[nH]n2)ccc1O,4.71% (inactive)
8,COc1cc2cc(C(=O)Nc3ccc4c(c3)OCCO4)[nH]c2cc1OC,8.74% (inactive)
9,O=C(Nc1cc(S(=O)(=O)N2CCOCC2)ccc1Cl)c1ccncc1,5.54% (inactive)
10,COC(=O)[C@H](C)[C@H]1C[C@]1(C)[C@H](NC(=O)OCc1ccccc1)c1ccccc1,16.4% (inactive)
11,COc1ccccc1N1CCN(CCCNC(=O)C2CCCN(c3ncnc4c3nc3n4CCCCC3)C2)CC1 (stereo not given),16.8% (inactive)
12,Cc1ccsc1/C=N/NC(=O)c1ccc2c(c1)OCCO2,-0.701% (inactive)
13,CC(=O)c1c(C)[nH]c(C(=O)Nc2ccc(C)cn2)c1C,29.2% (inactive)
14,CCOC(=O)c1sc(NC(=O)CNCc2ccccn2)c(C(=O)OCC)c1C,-14.9% (inactive)
15,Cc1cccn2c(=O)c(C=NCCO)c(NCc3ccco3)nc12,10.4% (inactive)
16,Clc1ccccc1C1=Nn2c(nnc2-c2ccncc2)SC1,-2.34% (inactive)
17,Cc1ccc(C(=O)Nc2cccc(C(F)(F)F)c2)cc1Nc1ncnc2nc[nH]c12,-13.2% (inactive)
18,c1cncc(CNc2ncnc3ccc(-c4ccoc4)cc23)c1,-1.4% (inactive)
19,Cc1sc2ncn(CC(=O)N3CCC(C(N)=O)CC3)c(=O)c2c1S(=O)(=O)N1CCOCC1,19.7% (inactive)
20,Cc1ccc(N2CCN(C3=NC(=O)/C(=C\c4cn[nH]c4-c4ccccc4)S3)CC2)cc1,1.34% (inactive)
21,CC1CCN(C(=O)/C(=C\c2cccs2)NC(=O)c2ccccc2)CC1,4.9% (inactive)
22,C=CCN(c1ccc(C(=O)Nc2ccc3c(c2)n(C)c(=O)n3C)cc1)S(C)(=O)=O,6.74% (inactive)
